Bioassay records as filed in PubChem.
TIM10 inh: growth inhibitors of TIM10 yeast strain | S. cerevisiae TIM10 strain growth, BacTiter-Glo luminescence, 24 h | inhibition, % at 10 µM | 330,000 tested, 1.4% active | AID 463195;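 active means inhibition of 40% or more at the single tested concentration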;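 further: wild-type TIM10 isogenic control strain grown at permissive 25 °C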
B2AR ag: agonists of human beta-2 adrenergic receptor inducing internalization | Am2.2-beta2AR cells, FAP receptor internalization, flow cytometry | response, % (test concentration not listed) | 340,000 tested, 0.43% active;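 active means response above a set limit, near 3 SD of response in nonfluorescent compounds, cut at about 42% in these data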
Target sequence (P07550 whole entry, looked up): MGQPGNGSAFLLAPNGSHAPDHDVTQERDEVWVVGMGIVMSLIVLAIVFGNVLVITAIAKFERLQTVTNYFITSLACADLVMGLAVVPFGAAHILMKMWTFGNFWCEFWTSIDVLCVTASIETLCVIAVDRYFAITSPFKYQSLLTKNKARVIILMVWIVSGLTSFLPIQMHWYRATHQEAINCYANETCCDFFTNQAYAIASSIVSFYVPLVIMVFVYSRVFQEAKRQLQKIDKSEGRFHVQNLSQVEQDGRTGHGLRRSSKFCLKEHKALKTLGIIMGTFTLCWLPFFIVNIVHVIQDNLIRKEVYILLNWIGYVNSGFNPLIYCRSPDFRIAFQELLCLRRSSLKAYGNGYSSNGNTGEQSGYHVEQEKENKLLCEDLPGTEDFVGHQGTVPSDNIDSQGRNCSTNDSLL
tim10-1 inh: growth inhibitors of tim10-1 mutant yeast; S. cerevisiae tim10-1 ts strain growth, BacTiter-Glo, 24 h; inhibition, % at 20 µM; 330,000 tested, 2.2% active;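 active means inhibition of at least 40%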;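 further: mutant grown at 25 °C; 0% = DMSO wells with yeast and 100% = wells holding no yeast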
PfHsp90 yeast 2: reduces growth (ATP signal) of yeast expressing P. falciparum Hsp90; 310,000 tested, 0.32% active; S. cerevisiae expressing PfHsp90, BacTiter-Glo ATP, 48 h; yeast lacking PDR1 and PDR3 efflux regulators; inhibition, % at 9.4 µM; AID 504621;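 active means every replicate shows inhibition above about 80%, whatever the replicate mean, limit read from the data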;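 further: 0% = DMSO neutral controls and 100% = 20 µM radicicol positive controls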
tim23-1 inh: growth inhibitors of tim23-1 mutant yeast. AID 463212. inhibition, % at 20 µM. 330,000 tested, 1.3% active. S. cerevisiae tim23-1 growth, BacTiter-Glo luminescence, 24 h;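 active means growth inhibition of the mutant yeast at or above 50%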;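 further: temperature-sensitive mutant grown at 25 °C; plate controls were DMSO-treated mutant yeast for no effect and medium wells lacking yeast for full effect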
tim10 confirm: confirmation of TIM10 yeast growth inhibitors. S. cerevisiae tim10 strain growth, BacTiter-Glo luminescence, 24 h. shares compounds with TIM10 inh. inhibition, % at 10 µM. 4,600 tested, 63% active;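 active means inhibition of yeast growth at or above a set limit in either of two replicates at 10 µM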;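 further: this counterscreen used the strain with wild-type TIM10; 0% = yeast with DMSO and 100% = medium wells lacking yeast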
* marks the source's active call; other numbers are inactive results; / = no result given. Hits are enriched below; roughly 3.8% of the tested compounds scored in any of these assays.

SMILES	TIM10 inh	B2AR ag	tim10-1 inh	PfHsp90 yeast 2	tim23-1 inh	tim10 confirm
COc1ccc(CNC(=S)Nc2ccc(OC)cc2)cc1	5	8	8	-7	5	/
O=C(Nc1ccc(C2CC2(Cl)Cl)cc1)c1ccccc1Br (centres undefined)	41*	3	32	9	42	19
O=C(NC12CC3CC(CC(C3)C1)C2)N1CCN(S(=O)(=O)c2ccc(Cl)cc2)CC1	43*	-12	8	/	11	4
COc1ccc(N2CCN(C(=O)c3ccc(Oc4ccc(C(F)(F)F)cn4)cc3)CC2)cc1	44*	-7	24	4	26	41*
Cc1ccccc1S(=O)(=O)N1C[C@H]2CON(C)[C@H]2C[C@H]1c1cccc(Oc2ccccc2)c1	/	10	/	-7	/	/
c1ccc2[nH]c(NC3=NCCC3)nc2c1	41*	3	17	9	1	-26
CC(C)c1ccccc1NC(=S)NC1CCCCC1	46*	3	37	-2	14	25
CCOc1ccc(NC(=O)COC(=O)CC2CCCCC2)cc1	15	-7	-21	-14	31	/
O=S1(=O)C=C(Oc2ccc3ccccc3c2)c2ccccc21	42*	1	28	23	38	42*
Cc1cccc(NC(=S)N/N=C/c2cccn2Cc2ccc(F)cc2)c1	53*	4	35	10	19	49*
CCc1ccc(N2CC(C(=O)OCC(=O)Nc3ccc([N+](=O)[O-])cc3)CC2=O)cc1 (centres undefined)	-5	7	-8	23	6	/
CSc1cccc(NC(=O)/C=C/c2ccccc2)c1	40	2	30	12	44	16
Clc1cccc2c1Sc1ccccc1CC2N1CCNCC1 (centres undefined)	33	18	32	36	-45	/
c1ccc(-c2nc3cnccn3c2Nc2ccc3c(c2)OCCO3)cc1	44*	-2	34	21	35	12
Cc1ccc2nc(Cl)c(CN(C(=O)c3cnccn3)C3CCCCC3)cc2c1	41*	-5	39	15	39	28*
COc1ccccc1CNC(=O)c1cccnc1	-10	-4	-11	8	1	/
CCN(CC)c1ccc(/C=N/Nc2ccc(C)cc2)c(O)c1	/	5	/	-4	/	/
COc1ccc(CNS(=O)(=O)c2ccc3c(c2)N(C(C)=O)CCO3)cc1	46*	4	18	18	10	1
Cc1ccc(S(=O)(=O)N2CCCCC2)cc1NC(=O)c1nn(C)c(=O)c2ccccc12	-10	11	1	/	13	/
CCOc1ccc(N(CC(=O)NCCSCc2ccco2)S(=O)(=O)c2ccc(C)cc2)cc1	5	-5	21	-28	-2	/
CC(C)N1C(=O)/C(=C\c2nc3ccccc3c(=O)n2-c2ccccc2)c2ccccc21	/	38	/	-3	/	/
Cc1cccc(NC(=S)N=Nc2c(O)[nH]c3ccccc23)c1	41*	0	34	-51	38	37*
CCOc1ccc(/C=N/n2c(SC)nnc2-c2ccccc2)cc1OCC	43*	-8	14	-16	19	21
COc1ccc(C(=O)N2CCCc3ccccc32)cc1	-11	2	25	1	4	/
CCCc1ccc(OC(=O)c2cccs2)cc1	-2	1	14	-7	20	/
SMILES	TIM10 inh	B2AR ag	tim10-1 inh	PfHsp90 yeast 2	tim23-1 inh	tim10 confirm
Cc1ccc(O)c(C2=Nc3ccccc3N=C(c3ccc([N+](=O)[O-])cc3)C2)c1	-31	-3	5	-11	-25	/
COc1ccc(C)cc1NC(=O)C1CCN(C(=O)c2ccc(C(C)(C)C)cc2)CC1	20	23	28	-16	38	/
CC(=O)Oc1oc(-c2ccccc2)nc1C=Nc1ccc(N(C)C)cc1	45*	4	29	-3	47	22
O=Cc1[nH]c2ccccc2c1N(C(=O)CCl)c1ccc([N+](=O)[O-])cc1	41*	22	26	-9	50	30
Cc1cc(C)nc(N/N=C/c2ccc(Cl)cc2)n1	11	-4	-5	-22	-19	/
N#Cc1ccc(/C=C/C(=O)c2ccco2)cc1	-3	6	27	-2	8	/
COc1cc(CC(=O)OCC(=O)N(C)C2CCCCC2)cc(OC)c1OC	7	-6	20	-12	15	/
